A short description of assay [1]: Validation of Assay for Modulators of Lamin A Splicing (AID 1459; active = well fitted curve in the direction sought with a large enough effect in the signal ratio; the % refers to the signal ratio;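 note: cells exposed to compound for two days before reading; 0% is about no effect; ratio rise marks activators and ratio drop marks inhibitors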). The method, boiled down:
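Splicing correction is reported by an EGFP-containing lamin A minigene in stably transfected S3 HeLa cells, while DsRed2 controls for viability and nonspecific signal. Cells are exposed to compounds for 48 hrs before the GFP over RFP ratio is taken.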

Assay [2] addresses DNA repair nuclease/redox regulator APEX1 (Homo sapiens) (UniProt P27695). Description: qHTS Validation Assay for Inhibitors of the Human Apurinic/apyrimidinic Endonuclease 1 (APE1) (AID 1705;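 note: TAMRA fluorescence gain over two minutes as APE1 cuts a quenched THF abasic duplex; series mostly up to about 57 µM; % is set by controls: 0 for no effect and ±100 for the full control effect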). A digest of the protocol: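 Endonuclease activity of human APE1 is followed as dequenching when the enzyme incises a tetrahydrofuran abasic site in a short duplex labelled 5'-TAMRA/3'-BHQ-2 (50 nM final), after 15 min enzyme–compound preincubation at room temperature.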

A short description of assay [3]: Counterscreen for APE1 Inhibitors: Fluorescent Dye Displacement Validation Assay (AID 1707).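 Note: plate controls were ThO with dsDNA and no compound for no effect and ThO without dsDNA for full effect.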 A digest of the protocol: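 Reaction mixture of 250 nM Thiazole Orange and 50 nM double-stranded abasic-site DNA was dispensed, compounds were pin-transferred, and fluorescence was read at endpoint (480 nm ex, 540 nm em). Reduced fluorescence indicated dye displacement by DNA binding.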

The nature of assay [4]: qHTS for differential inhibitors of proliferation of Plasmodium falciparum line 3D7 (AID 1876). Note: potency is the fitted concentration of half-maximal effect.
Assay [5] can be described thus: qHTS for differential inhibitors of proliferation of Plasmodium falciparum line D10 (AID 1877).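 Note: parasites grown with compound for 72 h before DNA staining.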 Note: potency is the fitted concentration of half-maximal effect.
The nature of assay [6]: qHTS for differential inhibitors of proliferation of Plasmodium falciparum line HB3 (AID 1886).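 Note: parasites grown with compound for 72 h before SYBR Green readout; plate controls were vehicle for no effect and reference inhibitor for full effect.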 The following applies: Potency: Plasmodium falciparum HB3 proliferation inhibition. (Quantitative high-throughput screening tests each substance at several concentrations.)
In assay [7] the target is ATP-dependent DNA helicase Q1 (Homo sapiens) (UniProt P46063). Description: qHTS Validation Assay for Inhibitors of RecQ-Like Dna Helicase 1 (RECQ1) (AID 2353).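 Note: plate controls were DMSO vehicle for no effect and enzyme-free control for full effect.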 A digest of the protocol:
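RECQ1T1 50 nM; forked duplex (20 bp + 30-nt ss tails) 200 nM, ATP 2 mM final; pH 8.0, 2 mM MgCl2, 2.5 ug/ml poly(dI-dC); 15 min compound preincubation; discontinuous kinetic read over 2 h at RT.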

Assay [8] in a line: Validation screen for small molecules that induce DNA re-replication in MCF 10A normal breast cells (AID 463097). Note: 0% is about no effect; nearly all actives have a fitted effect of over 60% in size. A digest of the protocol: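 DNA re-replication was detected as a rise in nuclei with elevated Hoechst fluorescence after a 48 hr compound exposure of MCF 10A cells at 37 C.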
The nature of assay [9]: Quantitative high throughput screen for delayed death inhibitors of the malarial parasite plastid, 96 hour incubation (AID 488745).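 Note: luciferase-expressing P. falciparum in erythrocytes at 2% hematocrit and 0.1% parasitemia; series mostly up to about 29 µM; % is set by controls: 0 for no effect and ±100 for the full control effect; nearly all actives have a fitted effect of over 70% in size.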 The method, boiled down:
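Readout is firefly luciferase luminescence from an integrated reporter in P. falciparum; lower signal marks inhibited growth. Cultures at 2% hematocrit and 0.1% parasitemia were treated with compound across two generations (96 h, 37 C, 5% CO2).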

Assay [10] is described as follows: Quantitative high throughput screen for delayed death inhibitors of the malarial parasite plastid, 48 hour incubation (AID 488752). Note: nearly all actives have a fitted effect of over 65% in size. Note: potency is the fitted concentration of half-maximal effect. The method, boiled down:
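First, compound was pinned into RPMI 1640 medium containing 0.5% Albumax. Next, reporter-parasite-infected erythrocytes were added to 2% hematocrit and 0.1% parasitemia. After 48 h at 37 C under 5% CO2, luciferase detection reagent was added and luminescence read.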

The target of assay [11] is Transient receptor potential cation channel subfamily V member 1 (Homo sapiens) (UniProt Q8NER1). Nature of the assay: HTS Assay for Compounds that Act as Enhancers of the Vanilloid Receptor 1 (AID 488979). Note: 0% is about no effect. A digest of the protocol:
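TRPV1-expressing cells loaded with Fluo-8 calcium dye; compounds added and calcium influx read kinetically for 3 min (agonist phase), then capsaicin at EC20 added and read 2 min more for enhancement. Fluorescence ex 480/em 520 nm.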

In assay [12] the target is Thyrotropin receptor (Homo sapiens) (UniProt P16473). Nature of the assay: qHTS Assay for Antagonists of the Thyroid Stimulating Hormone Receptor (AID 488980). Note: series mostly up to about 58 µM; 0% is about no effect. The method, boiled down: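 Cells expressing human TSHR (HEK293) are dispensed in HBSS/HEPES containing 70 uM RO 20-1724, compound is added, then TSH at EC80 (4 nM final). Antibody in lysis buffer follows, 30 minutes at room temperature before HTRF detection.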
Thyrotropin receptor (Homo sapiens), sequence (P16473 whole entry, looked up): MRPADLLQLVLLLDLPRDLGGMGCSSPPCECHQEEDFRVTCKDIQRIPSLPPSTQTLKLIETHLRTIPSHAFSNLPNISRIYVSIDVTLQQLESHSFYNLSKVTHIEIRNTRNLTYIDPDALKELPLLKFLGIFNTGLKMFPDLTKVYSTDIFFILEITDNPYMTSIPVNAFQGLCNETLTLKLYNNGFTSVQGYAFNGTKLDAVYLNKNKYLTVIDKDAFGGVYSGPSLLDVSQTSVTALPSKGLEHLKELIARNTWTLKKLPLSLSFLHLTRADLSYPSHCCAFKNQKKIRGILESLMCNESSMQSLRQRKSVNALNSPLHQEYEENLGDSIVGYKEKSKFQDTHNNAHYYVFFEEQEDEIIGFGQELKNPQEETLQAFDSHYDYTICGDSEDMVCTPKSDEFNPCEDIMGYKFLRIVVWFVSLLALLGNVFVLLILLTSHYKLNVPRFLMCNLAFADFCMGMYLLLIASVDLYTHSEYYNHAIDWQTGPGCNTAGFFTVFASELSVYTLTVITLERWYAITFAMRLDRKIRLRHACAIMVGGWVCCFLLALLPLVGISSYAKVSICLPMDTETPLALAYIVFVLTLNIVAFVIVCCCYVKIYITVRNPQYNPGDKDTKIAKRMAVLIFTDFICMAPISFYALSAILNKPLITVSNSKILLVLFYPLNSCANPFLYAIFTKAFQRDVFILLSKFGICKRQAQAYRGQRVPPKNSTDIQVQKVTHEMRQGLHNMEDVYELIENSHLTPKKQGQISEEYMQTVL

Assay [13] addresses Thyrotropin-releasing hormone receptor (Homo sapiens) (UniProt P34981). Nature of the assay: qHTS for Small Molecule Agonists and Allosteric Enhancers of Human TRH Receptor: Validation Screen for Agonists (AID 493127;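 active = calcium activation more than 3 SD above the typical response in the agonist read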;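 note: intracellular calcium rise by fluo-8 fluorescence before TRH EC20 addition; 0% is about no effect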). The following applies: TRH receptor agonist cell assay; at 2 µM; active compounds read high. A digest of the protocol:
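Compounds are added by online pintool to dye-loaded TRHR cells while fluorescence is recorded every second. A rise in calcium signal during the agonist read marks activation; a later 10 nM TRH addition (EC20) serves the separate enhancer mode.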

The target in assay [14] is Galactokinase (Homo sapiens) (UniProt P51570). Nature of the assay: qHTS Validation Assay for Inhibitors of Human Galactokinase (GALK) (AID 493189). Note: 0% is about no effect. The method, boiled down: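 Compounds were pin-transferred into ATP buffer, then GALK-galactose mix was added (final 5 nM enzyme, 100 uM galactose, 35 uM ATP). After 1 h at room temperature, remaining ATP was measured luminescently.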
Galactokinase (Homo sapiens), sequence (P51570 whole entry, looked up): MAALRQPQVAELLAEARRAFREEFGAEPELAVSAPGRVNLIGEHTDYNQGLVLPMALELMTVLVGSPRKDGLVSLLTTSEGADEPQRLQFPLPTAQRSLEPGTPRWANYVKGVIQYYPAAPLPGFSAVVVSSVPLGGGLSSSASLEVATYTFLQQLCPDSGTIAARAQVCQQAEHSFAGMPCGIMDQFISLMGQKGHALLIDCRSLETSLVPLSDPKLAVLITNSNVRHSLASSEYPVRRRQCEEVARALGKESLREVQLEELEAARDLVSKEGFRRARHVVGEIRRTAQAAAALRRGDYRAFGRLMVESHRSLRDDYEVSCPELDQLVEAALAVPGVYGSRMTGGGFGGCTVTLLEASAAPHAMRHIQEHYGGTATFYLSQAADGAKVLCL

Assay [15] can be described thus: Validation screen for small molecules that induce DNA re-replication in SW480 colon adenocarcinoma cells (AID 504364). Note: 0% is about no effect. A digest of the protocol: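 Image-based qHTS: compounds were incubated with SW480 cells for 48 hr, nuclei stained with Hoechst, and per-nucleus fluorescence intensity scanned to flag cells with excess DNA content.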
The nature of assay [16]: qHTS for differential inhibitors of proliferation of Plasmodium falciparum line GB4 (AID 1816).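 Note: parasite growth measured after 72 h incubation.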 Note: potency is the fitted concentration of half-maximal effect. The following applies: Potency: Plasmodium falciparum GB4 proliferation inhibition.

9 compounds from PubChem BioAssay (NCATS) can be followed below.

Unmarked numbers belong to inactive results. Results filed as inconclusive are left out. Calls of active or inactive are those of the source. Unless noted, calls come from the whole dose curve; as a rule, active = well fitted curve in the direction sought with a large enough effect; inconclusive = small, poorly fitted or top-dose-only effect, or another doubt; inactive = no such curve, though single readings can be large; an effect the other way counts as inactive or inconclusive.

DNA repair nuclease/redox regulator APEX1 (Homo sapiens), sequence (P27695 whole entry, looked up): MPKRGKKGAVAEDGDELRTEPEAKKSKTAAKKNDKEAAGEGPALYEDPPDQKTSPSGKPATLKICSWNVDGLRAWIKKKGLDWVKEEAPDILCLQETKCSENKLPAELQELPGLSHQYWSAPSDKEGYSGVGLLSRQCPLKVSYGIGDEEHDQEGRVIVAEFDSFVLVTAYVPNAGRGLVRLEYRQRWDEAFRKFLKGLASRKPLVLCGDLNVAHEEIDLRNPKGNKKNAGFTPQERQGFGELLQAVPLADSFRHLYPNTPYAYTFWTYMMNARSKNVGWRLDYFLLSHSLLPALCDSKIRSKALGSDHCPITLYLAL
ATP-dependent DNA helicase Q1 (Homo sapiens), sequence (P46063 whole entry, looked up): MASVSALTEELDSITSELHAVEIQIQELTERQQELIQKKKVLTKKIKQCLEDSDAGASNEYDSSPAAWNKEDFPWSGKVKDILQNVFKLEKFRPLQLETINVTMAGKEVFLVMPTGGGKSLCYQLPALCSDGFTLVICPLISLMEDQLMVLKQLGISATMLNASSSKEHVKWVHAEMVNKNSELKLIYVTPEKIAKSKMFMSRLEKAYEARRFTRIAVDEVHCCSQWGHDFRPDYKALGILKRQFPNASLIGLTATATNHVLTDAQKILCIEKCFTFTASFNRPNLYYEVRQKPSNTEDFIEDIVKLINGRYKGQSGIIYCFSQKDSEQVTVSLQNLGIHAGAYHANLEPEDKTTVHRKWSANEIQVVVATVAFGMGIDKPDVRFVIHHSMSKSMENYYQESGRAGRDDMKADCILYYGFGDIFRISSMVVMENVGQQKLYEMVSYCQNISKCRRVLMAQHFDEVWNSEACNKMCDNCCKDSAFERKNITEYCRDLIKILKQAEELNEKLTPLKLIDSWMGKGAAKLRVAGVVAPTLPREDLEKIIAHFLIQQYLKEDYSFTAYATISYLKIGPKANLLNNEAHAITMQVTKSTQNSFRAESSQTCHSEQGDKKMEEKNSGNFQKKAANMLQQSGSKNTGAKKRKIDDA
Transient receptor potential cation channel subfamily V member 1 (Homo sapiens), sequence (Q8NER1 whole entry, looked up): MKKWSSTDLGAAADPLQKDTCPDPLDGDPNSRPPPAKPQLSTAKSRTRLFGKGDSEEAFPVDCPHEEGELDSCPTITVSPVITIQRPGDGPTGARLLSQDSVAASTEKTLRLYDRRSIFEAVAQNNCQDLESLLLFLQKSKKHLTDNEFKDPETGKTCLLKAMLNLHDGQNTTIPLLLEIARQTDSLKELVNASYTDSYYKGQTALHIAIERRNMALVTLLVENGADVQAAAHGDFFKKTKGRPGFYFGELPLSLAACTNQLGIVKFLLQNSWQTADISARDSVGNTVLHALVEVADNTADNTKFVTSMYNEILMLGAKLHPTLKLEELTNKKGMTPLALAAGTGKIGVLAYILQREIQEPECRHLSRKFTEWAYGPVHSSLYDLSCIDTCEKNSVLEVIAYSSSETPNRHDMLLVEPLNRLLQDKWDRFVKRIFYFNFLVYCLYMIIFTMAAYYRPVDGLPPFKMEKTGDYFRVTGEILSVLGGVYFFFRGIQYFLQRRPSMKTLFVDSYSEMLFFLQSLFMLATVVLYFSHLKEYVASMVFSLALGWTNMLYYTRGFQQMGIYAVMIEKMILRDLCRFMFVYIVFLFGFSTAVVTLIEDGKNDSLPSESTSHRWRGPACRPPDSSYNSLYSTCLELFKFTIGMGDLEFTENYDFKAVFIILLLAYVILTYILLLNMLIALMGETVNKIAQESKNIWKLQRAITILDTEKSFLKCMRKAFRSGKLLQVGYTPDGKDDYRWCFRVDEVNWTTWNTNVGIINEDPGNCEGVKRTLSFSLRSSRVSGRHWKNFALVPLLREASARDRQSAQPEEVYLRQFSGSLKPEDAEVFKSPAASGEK
Thyrotropin-releasing hormone receptor (Homo sapiens), sequence (P34981 whole entry, looked up): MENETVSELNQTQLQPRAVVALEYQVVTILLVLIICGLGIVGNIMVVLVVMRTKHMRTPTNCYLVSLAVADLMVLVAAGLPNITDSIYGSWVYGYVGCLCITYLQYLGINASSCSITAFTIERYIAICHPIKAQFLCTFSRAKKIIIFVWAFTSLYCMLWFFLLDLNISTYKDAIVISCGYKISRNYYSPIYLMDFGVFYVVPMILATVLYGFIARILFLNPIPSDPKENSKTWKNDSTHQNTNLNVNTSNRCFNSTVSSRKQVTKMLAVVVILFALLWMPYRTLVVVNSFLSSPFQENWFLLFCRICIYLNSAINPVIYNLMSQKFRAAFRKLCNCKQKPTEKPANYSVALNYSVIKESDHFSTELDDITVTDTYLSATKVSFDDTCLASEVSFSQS

Regarding `NC(=S)NCCCC(N)C(=O)O` (centres undefined), the result in [1], in [8], in assay [11], in assay [12], in assay [14] and in assay [15] was inactive. For the same compound, the Potency entry in assay [2], in [3], in assay [4], in assay [5], in assay [6] and in assay [7] was “inactive” each time. Further, the Potency entry in [9] and in [10] was “inactive” throughout. Moreover, the activation in assay [13] was -0.25%.

As for `Nc1nc2c(nc(Br)n2C2O[C@H]3COP(=O)(O)O[C@@H]3C2O)c(=O)[nH]1` (some centres undefined), the result in assay [1], in assay [8], in assay [11], in [12], in assay [14] and in [15] was inactive. Further, the Potency entry in assay [2], in assay [3] and in assay [7] was “inactive” throughout. The results for the Potency in [4] and in assay [10] were 10 µM (active) and 10.4 µM (active), respectively. In addition, in assay [13], the activation was 0.812%.

Consider `CSc1nc(N)c2ncn([C@@H]3O[C@H](COP(=O)(O)OP(=O)(O)OP(=O)(O)O)[C@H](O)[C@H]3O)c2n1`, for which the outcome in assay [1], in [8], in assay [11], in assay [12], in assay [14] and in assay [15] was inactive. The Potency entry in assay [2], in assay [3], in [7], in [9] and in assay [10] was “inactive” each time. Besides, the Potency in assay [16] and in assay [5] was 12.6 µM (active) each time. For the same compound, in [13], the activation was 24.8%.

Regarding `Nc1ncnc2c1ncn2[C@@H]1O[C@H](CO)[C@H](O)[C@H]1O`, the call in assay [1], in assay [8], in assay [11], in assay [12], in assay [14] and in assay [15] was inactive. Besides, the Potency result in assay [2], in assay [3], in assay [16], in assay [4], in assay [5] and in [6] was “inactive” each time. Moreover, the Potency result in [7], in assay [9] and in assay [10] was “inactive” throughout. Moreover, in assay [13], the activation is 1.5%.

For the compound `O=[N+]([O-])c1ccc(CSc2ncnc3c2ncn3[C@@H]2O[C@H](CO)[C@H](O)[C@H]2O)cc1`, the compound was called inactive in assay [1], in assay [8], in assay [11], in assay [12], in [14] and in assay [15]. The Potency result in [2], in [3], in assay [16], in assay [5], in assay [7] and in [9] was “inactive” throughout. Besides, the Potency result in assay [10] was “inactive”. Further, the activation in assay [13] was 0.688%.

As to `OC[C@H]1O[C@@H](n2cnc3c(NC4CCCC4)ncnc32)[C@H](O)[C@H]1O`, the compound was classed as inactive in [1], in assay [8], in [11], in assay [12], in [14] and in assay [15]. Moreover, the Potency result in assay [2], in assay [3], in assay [16], in [4], in [5] and in [6] was “inactive” in each case. The Potency entry in assay [7], in [9] and in assay [10] was “inactive” in each case. In [13], the activation was -0.438%.

For `C[C@H]1CC2[C@@H]3CCC4=CC(=O)C=C[C@]4(C)[C@@]3(Cl)[C@@H](O)C[C@]2(C)[C@@]1(O)C(=O)CO` (some centres undefined), the compound was classed as inactive in assay [1], in assay [8], in [11], in assay [12], in assay [14] and in [15]. Further, the Potency result in assay [2], in assay [3], in assay [4], in [5], in [7] and in assay [9] was “inactive” throughout. In addition, the Potency entry in [10] is “inactive”. The activation in [13] is 0.25%.

As for `CNC(=O)[C@H]1O[C@@H](n2cnc3c(NCc4ccc(N)cc4)ncnc32)[C@H](O)[C@H]1O`, the compound was classed as inactive in assay [1], in [8], in assay [11], in [12], in assay [14] and in assay [15]. Further, the Potency entry in assay [2], in [3], in assay [16], in [4], in assay [5] and in assay [6] was “inactive” each time. The Potency result in assay [7], in assay [9] and in assay [10] was “inactive” in each case. In addition, the activation in assay [13] is -0.312%.

Turning to `CC(=O)NCCc1ccc(O)c(O)c1`, the result in assay [1], in [8], in assay [11], in assay [12], in assay [14] and in assay [15] was inactive. The Potency result in [2], in assay [3], in assay [7], in assay [9] and in assay [10] was “inactive” throughout. The activation in assay [13] was 0.75%.
